Measured values reported in publication PMC5540273 (PLoS ONE, 2017).
Where “and” joins values, the source holds several entries; their conditions need not be identical. Equal values may be shown once. Read-outs that look alike come from different tables or passages of the source.

How the values were obtained:
CAMKK1 = details: concentration: 1 μM, replicates: in singlicate, n = 1
CAMKK2 = details: concentration: 1 μM, replicates: in singlicate, n = 1
CASK = details: concentration: 1 μM, replicates: in singlicate, n = 1
CDC2L1 = system: T1, CDC2L1; details: concentration: 1 μM, replicates: in singlicate, n = 1
T1 construct: gene CDK11B

CDC2L2 = details: concentration: 1 μM, replicates: in singlicate, n = 1
CDC2L5 = system: T2, CDC2L5; details: n = 1
T2 construct: gene CDK13

CDK11 = system: T3, CDK11; details: concentration: 1 μM, replicates: in singlicate, n = 1
T3 construct: gene CDK19

CDK2 = details: concentration: 1 μM, replicates: in singlicate; n = 1
CDK3 = details: concentration: 1 μM, replicates: in singlicate; n = 1
CDK4-cyclinD1 = details: n = 1
[1] = concentration: 1 μM, replicates: in singlicate
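Note: KINOMEscan kinase panel screen.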

| Structure (SMILES) | %Inh (CAMKK1) | %Inh (CAMKK2) | %Inh (CASK) | %Inh (CDC2L1) | %Inh (CDC2L2) | %Inh (CDC2L5; [1]) | %Inh (CDK11) | %Inh (CDK2) | %Inh (CDK3) | %Inh (CDK4-cyclinD1; [1]) | %Inh (CAMKK1; 1 µM) | %Inh (CAMKK2; 1 µM) | %Inh (CASK; 1 µM) | %Inh (CDC2L1; 1 µM) | %Inh (CDC2L2; 1 µM) | %Inh (CDK11; 1 µM) | %Inh (CDC2L5; 1 µM) | %Inh (CDK4-cyclinD1; 1 µM) |
| --- | --- | --- | --- | --- | --- | --- | --- | --- | --- | --- | --- | --- | --- | --- | --- | --- | --- | --- |
| Fc1ccc(-c2nn3c(OCC(F)(F)F)cccc3c2-c2ccncc2)cc1 [GW514784] | 8% | 9% | 7% | 0% | 11% | 0% | 3% | 0% | 0% | 46% |  |  |  |  |  |  |  |  |
| COc1cc2ncn(-c3cc(OCc4sccc4Cl)c(C(N)=O)s3)c2cc1OC [GSK448459] | 4% | 76% | 12% | 0% | 10% | 0% | 9% | 0% | 8% | 0% |  |  |  |  |  |  |  |  |
| Cc1cccc(-c2nc(Nc3ccc4ncsc4c3)c3ccccc3n2)n1 [GW867588] | 0% | 20% | 1% | 0% | 13% | 0% | 0% | 9% | 6% | 0% |  |  |  |  |  |  |  |  |
| [2H]C([2H])(c1cccc(C(F)(F)F)c1C)n1ccn2c(=O)nc(N3CCOCC3)cc12 [GSK2336394] | 0% | 0% | 8% | 0% | 17% | 0% | 5% | 0% | 1% | 0% |  |  |  |  |  |  |  |  |
| Cl.Oc1cccc(Nc2ccnc3cc(-c4ccncc4)ccc23)c1 [GW494601] | 0% | 29% | 10% | 0% | 10% | 0% | 4% | 0% | 0% | 0% |  |  |  |  |  |  |  |  |
| CCn1cnc2c(N)ncnc21 [GW345098] | 8% | 2% | 31% | 1% | 6% | 0% | 0% | 0% | 1% | 0% |  |  |  |  |  |  |  |  |
| O=c1cc(N2CCOCC2)nc2n(Cc3cccc(F)c3)ccn12 [GSK2297430] | 25% | 3% | 0% | 3% | 6% | 0% | 0% | 7% | 1% | 0% |  |  |  |  |  |  |  |  |
| O=C(NCCCN1CCOCC1)c1cccc(Nc2nccc(Nc3ccc(Oc4ccccc4)cc3)n2)c1 [GW663929] | 0% | 7% | 7% | 10% | 26% | 0% | 15% | 0% | 0% | 6% |  |  |  |  |  |  |  |  |
| O=C(Nc1cccc(-c2nn3ncccc3c2-c2ccnc(Nc3cccc(C(F)(F)F)c3)n2)c1)c1c(F)cccc1F [GSK299495] | 0% | 8% | 13% | 0% | 19% | 0% | 15% | 0% | 3% | 0% |  |  |  |  |  |  |  |  |
| NCC(NC(=O)c1cc(-c2cn[nH]c2)c(-c2ccnc3[nH]ccc23)s1)c1ccccc1.O=C(O)C(F)(F)F.O=C(O)C(F)(F)F (stereo not drawn) [GSK1325775] | 76% | 67% | 23% | 0% | 11% | 32% | 34% | 0% | 0% | 48% |  |  |  |  |  |  |  |  |
| COc1ccc(S(=O)(=O)NC2CCN(c3cc(C)nc(Nc4cccc(C#N)c4)n3)CC2)cc1.O=C(O)C(F)(F)F [GSK1653539] | 2% | 16% | 0% | 0% | 37% | 0% | 0% | 0% | 0% | 0% |  |  |  |  |  |  |  |  |
| O=C1NC(=O)C(N2CCc3ccccc32)=C1c1cccc(Cl)c1 [SB-408010] | 7% | 0% | 0% | 0% | 5% | 0% | 0% | 0% | 0% | 0% |  |  |  |  |  |  |  |  |
| Cc1cccc(-c2nc(-c3ccc(S(C)(=O)=O)cc3)sc2-c2ccncc2)c1 | 4% | 5% | 0% | 0% | 0% | 9% | 0% | 14% | 3% | 0% |  |  |  |  |  |  |  |  |
| Cc1ccc(NC(=O)c2ccnc(N3CCN(C)CC3)c2)cc1-c1ccc(C(=O)NCC2CC2)cc1 [GW775604] | 0% | 0% | 10% | 0% | 0% | 0% | 0% | 0% | 34% | 0% |  |  |  |  |  |  |  |  |
| NS(=O)(=O)c1cccc(-c2ccc3nccc(-c4cccc(S(N)(=O)=O)c4)c3c2)c1 [GW867253] | 13% | 19% | 30% | 0% | 0% | 0% | 13% | 0% | 22% | 0% |  |  |  |  |  |  |  |  |
| O=C(NCCNc1ccnc(Nc2ccc(F)cc2)n1)Nc1ccccc1F [GSK1379880] | 0% | 0% | 1% | 0% | 9% | 0% | 0% | 0% | 20% | 0% |  |  |  |  |  |  |  |  |
| NCCNS(=O)(=O)c1ccc(-c2ccnc3[nH]ccc23)cc1 [GSK977617] |  |  |  |  |  | 0% |  | 0% | 0% | 0% | 31% and 9% | 37% and 16% | 19% and 21% | 0% and 14% | 13% and 15% | 9% and 0% |  |  |

| Structure (SMILES) | %Inh (CAMKK1) | %Inh (CAMKK2) | %Inh (CASK) | %Inh (CDC2L1) | %Inh (CDC2L2) | %Inh (CDC2L5; [1]) | %Inh (CDK11) | %Inh (CDK2) | %Inh (CDK3) | %Inh (CDK4-cyclinD1; [1]) | %Inh (CAMKK1; 1 µM) | %Inh (CAMKK2; 1 µM) | %Inh (CASK; 1 µM) | %Inh (CDC2L1; 1 µM) | %Inh (CDC2L2; 1 µM) | %Inh (CDK11; 1 µM) | %Inh (CDC2L5; 1 µM) | %Inh (CDK4-cyclinD1; 1 µM) |
| --- | --- | --- | --- | --- | --- | --- | --- | --- | --- | --- | --- | --- | --- | --- | --- | --- | --- | --- |
| Fc1ccc(-c2ncn(CCCN3CCOCC3)c2-c2ccccn2)cc1 [SB-211742] | 16% | 19% | 0% | 1% | 0% | 21% | 0% | 0% | 43% | 22% |  |  |  |  |  |  |  |  |
| O=c1cc(N2CCOCC2)nc2n(Cc3cccc(Cl)c3Cl)c(C3CC3)nn12 [GSK2358994] | 3% | 8% | 26% | 0% | 0% |  | 0% | 0% | 5% |  |  |  |  |  |  |  | 0% | 0% |
| Cn1ccc2ncnc(Oc3ccc(NC(=O)Nc4ccncc4)c(Cl)c3)c21 | 0% | 2% | 0% | 0% | 0% | 25% | 0% | 0% | 0% | 0% |  |  |  |  |  |  |  |  |
| Cc1c2ccc(N(C)c3ccnc(Nc4cccc(S(N)(=O)=O)c4)n3)cc2nn1Cc1ccccc1.Cl.Cl [GW787226] | 0% | 0% | 9% | 66% | 76% | 0% | 9% | 0% | 3% | 0% |  |  |  |  |  |  |  |  |
| Cc1nnc(-c2ccc3ncc(-c4ccc(S(C)=O)cc4)n3c2)o1 (stereo not drawn) | 24% | 46% | 0% | 0% | 0% | 25% | 17% | 0% | 2% | 8% |  |  |  |  |  |  |  |  |
| CC(=O)Nc1ccc(COc2ccc(Nc3ccnc4cc(-c5ccccn5)ccc34)cc2)cc1.Cl [GW440148] | 4% | 26% | 1% | 12% | 11% | 0% | 17% | 1% | 0% | 0% |  |  |  |  |  |  |  |  |
| COC(=O)Nc1nc2cc(Oc3ccc(NC(=O)Nc4cc(F)ccc4F)cc3)ccc2[nH]1.Cl [GW701424] | 0% | 4% | 0% | 0% | 6% | 0% | 0% | 0% | 0% | 20% |  |  |  |  |  |  |  |  |
| Nc1nc(-c2ccc3c(N)n[nH]c3c2)cc(N2CCCC2)n1 [GSK2227430] | 0% | 10% | 0% | 0% | 14% | 0% | 1% | 0% | 0% | 0% |  |  |  |  |  |  |  |  |
| CN1c2ccc(NCc3ccc(F)cc3)cc2-c2c(cnn2C)S1(=O)=O | 0% | 0% | 26% | 0% | 0% | 27% | 0% | 25% | 0% | 21% |  |  |  |  |  |  |  |  |
| COc1ccc(Nc2nccc(N3CCC(NC(=O)Nc4cccc(C(C)=O)c4)C3)n2)cc1 (stereo not drawn) [GSK1379731] | 0% | 1% | 0% | 0% | 0% | 0% | 79% | 0% | 0% | 2% |  |  |  |  |  |  |  |  |
| COc1cc2c(cc1OC[C@@H](O)CO)ncc1c3ccc(C#N)cc3[nH]c21 | 60% | 22% | 0% | 0% | 0% | 0% | 20% | 0% | 19% | 0% |  |  |  |  |  |  |  |  |
| CN1c2ccc(CNc3ccc(F)cc3)cc2-c2c(cnn2C)S1(=O)=O | 0% | 0% | 22% | 0% | 0% | 15% | 0% | 0% | 0% | 13% |  |  |  |  |  |  |  |  |
| c1ccc(-c2cc(-c3c[nH]nc3-c3ccccn3)ccn2)cc1 [GW576604] | 5% | 24% | 0% | 0% | 16% | 0% | 11% | 13% | 0% | 0% |  |  |  |  |  |  |  |  |
| Cc1nnc(-c2ccc3occ(-c4ccc(C(C)O)cc4)c3c2)o1 (stereo not drawn) | 12% | 14% | 4% | 1% | 4% | 22% | 0% | 5% | 4% | 0% |  |  |  |  |  |  |  |  |
| CCCCCc1nc2c(N)ncnc2n1CCCCC [SKF-97255] | 0% | 0% | 25% | 0% | 0% | 0% | 10% | 0% | 9% | 0% |  |  |  |  |  |  |  |  |
| O=C(NCCNc1ccnc(Nc2ccc(F)cc2)n1)c1cc2ccccc2s1 [GSK1379874] | 5% | 0% | 1% | 0% | 8% | 0% | 0% | 0% | 0% | 0% |  |  |  |  |  |  |  |  |
